Screening data from PubChem BioAssay.
In the library only some 0.56% were active in any assay of this set; here they are far more common.
GALK inh = qHTS Assay for Inhibitors of Human Galactokinase (GALK). P51570. Purified GALK, Kinase-Glo residual ATP luminescence. Potency, µM (doses to about 57.5 µM), for inactives: at the top dose activity change, negative = inhibition, hits mostly inhibitors. hit rate 0.007% among 270,000. AID 1868, 2009; also: potency is read from the fitted curve at half-maximal effect; % is scaled to controls: 0 for no effect and ±100 for the full control effect
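The enzyme phosphorylates galactose (100 uM) using ATP (35 uM); inhibition is detected as higher residual ATP, quantified by bioluminescence after 1 h reaction at room temperature, pH 8.0.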
PKM2 activator = qHTS Assay for Activators of Human Muscle isoform 2 Pyruvate Kinase; Pyruvate kinase PKM (Homo sapiens), P14618; purified PKM2, Kinase-Glo ATP luminescence, activation; response scale: 0% is enzyme alone, no compound; Potency, µM (series often up to 57.5 µM), inactives show at the highest dose activation, most hits filed as activators; hit rate 0.34% among 260,000; also: potency is read from the fitted curve at half-maximal effect; % is scaled to controls: 0 for no effect and ±100 for the full control effect; nearly all actives have a fitted effect of over 55% in size
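Purified hPK-M2 (>95%) run at intermediate activity with 0.1 mM ADP and 0.5 mM PEP in 50 mM imidazole pH 7.2, KCl, MgCl2; 1 h room temperature. ATP formed read by Kinase-Glo luminescence; normalized to uninhibited and no-enzyme controls.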
CBFb RUNX1 block = qHTS Assay for Compounds Blocking the Interaction Between CBF-beta and RUNX1 for the Treatment of Acute Myeloid Leukemia; Potency, µM (series often up to 59.8 µM), for the others: top-dose activity, negative = inhibition, most hits filed as inhibitors; AlphaScreen CBFb-His/RUNX1-biotin binding, biochemical; 230,000 tested, under 10 active; also: % of control where 0% means no effect
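Proteins preincubated together for 20 min at RT before compound addition; 15 min later, nickel and streptavidin beads were added and left 90 min prior to AlphaScreen measurement.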
Luc counter = Counterscreen for Luciferase (Kinase-Glo TM) Inhibition; Luciferin 4-monooxygenase (Photuris pensylvanica), Q27757; Kinase-Glo luciferase, ATP luminescence, 8 min; Potency, µM (series often up to 38.3 µM), for inactives: at the highest dose activity change, negative = inhibition, hits mostly inhibitors; hit rate 0.28% among 200,000; AID 1379, 2008; also: potency is read from the fitted curve at half-maximal effect; % is scaled to controls: 0 for no effect and ±100 for the full control effect; nearly all actives have a fitted effect of over 60% in size
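Inhibition of Kinase-Glo luciferase light generation was assessed at 10 uM ATP in pH 7.2 imidazole buffer, with luminescence measured after eight minutes at ambient temperature.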
Tb PFK block = qHTS Assay to Find Inhibitors of T. brucei phosphofructokinase; T. brucei PFK, ADP-Glo luminescence; Potency, µM (series often up to 57.5 µM), for the others: top-dose activity, negative = inhibition, hits mostly inhibitors; hit rate 0.17% among 330,000; AID 485367, 2010;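 also: potency is read from the fitted curve at half-maximal effect; 0% = uninhibited 1x PFK enzyme wells and -100% = no-enzyme wells; nearly all actives have a fitted effect of over 60% in size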
Target sequence (O15648 whole entry, looked up): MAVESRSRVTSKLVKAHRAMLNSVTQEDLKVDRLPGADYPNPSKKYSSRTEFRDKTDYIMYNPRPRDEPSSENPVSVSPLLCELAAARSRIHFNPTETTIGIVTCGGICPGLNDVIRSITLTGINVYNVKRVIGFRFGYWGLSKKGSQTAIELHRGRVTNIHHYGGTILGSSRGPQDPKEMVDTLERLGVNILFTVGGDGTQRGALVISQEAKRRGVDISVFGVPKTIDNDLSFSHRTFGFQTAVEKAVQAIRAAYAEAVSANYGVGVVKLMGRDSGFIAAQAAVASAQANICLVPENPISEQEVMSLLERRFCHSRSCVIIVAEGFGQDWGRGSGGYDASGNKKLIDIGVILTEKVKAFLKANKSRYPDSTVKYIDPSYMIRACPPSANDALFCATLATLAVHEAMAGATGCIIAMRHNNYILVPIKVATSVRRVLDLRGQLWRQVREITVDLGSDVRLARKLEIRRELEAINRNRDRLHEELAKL
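Compounds were pin-transferred as a titration series up to 57 uM into substrate buffer (0.5 mM F6P, 0.1 mM ATP, pH 8.0), then 1.25 nM PFK was added and reactions ran 45 min before ADP-Glo detection.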
Starred values were filed as active, the others as inactive; ? = inconclusive; . = not tested or not shown; ! = not confirmed by another sample; [ ] = remark or other dose. Calls follow the shape of the dose curve; as a rule, active = well fitted curve in the direction sought with a large enough effect; inconclusive = small, poorly fitted or top-dose-only effect, or another doubt; inactive = no such curve, though single readings can be large; an effect the other way counts as inactive or inconclusive.

SMILES | GALK inh | PKM2 activator | CBFb RUNX1 block | Luc counter | Tb PFK block
COc1cc(-c2ccc(N=Nc3ccc4c(S(=O)(=O)O)cc(S(=O)(=O)O)c(N)c4c3O)c(OC)c2)ccc1N=Nc1ccc2c(S(=O)(=O)O)cc(S(=O)(=O)O)c(N)c2c1O | . | . | . | 10µM*! | .
O=C(Nc1ccc2c(c1)OCCO2)c1coc2ccccc2c1=O | 1.3% | -25.4% | -2.6% | 8.91µM* | 6.5%
Cc1ccc(C(=O)Nc2ccc3c(c2)CCC3)o1 | -0.2% | -41.4% | 4.3% | 12.6µM* | 3.6%
CS(=O)(=O)c1ccc(NCCc2ccccn2)c([N+](=O)[O-])c1 | -1.5% | 14.1µM* | . | . | 0.2%
CC(=O)[C@]1(O)Cc2c(O)c3c(c(O)c2[C@@H](O[C@H]2C[C@H](N)[C@H](O)[C@H](C)O2)C1)C(=O)c1c(O)cccc1C3=O | . | . | -22.0% | -12.2%[39.9 µM] | .
Cc1ccc(-c2cc3c(N=O)c4ccccc4c-3n[nH]2)cc1 | 8.6% | -29.4% | -21.9% | 10µM* | 1.4%
COc1ccc(/C=N/N2C(=O)c3ccccc3C2=O)cc1 | 3.9% | -13.3% | 0.2% | 14.1µM* | -1.9%
CC(=O)c1c(O)cccc1O | . | . | 9.4% | . | .
Cc1cc2c(cc1S(=O)(=O)Nc1cccc(C)c1C)n(C)c(=O)c(=O)n2C | . | 0.501µM* | . | . | 0.2%
Cc1ccc(C)n1-c1cccc(C(=O)O)c1 | 1.7% | -0.3% | ? | -3.9% | 10.7µM*
Cc1oc(=O)c(NC(=O)c2ccccc2)cc1C(N)=O | 9.5% | 5.4% | -2.1% | 4.4% | -1.3%
O=C(Nc1nccs1)c1cc2c(s1)CCCCC2 | 1.6% | -59.0% | -1.6% | 7.08µM* | -22.0%
Cc1cc(O)c(C=O)c2c1C(=O)Oc1c(CO)c(O)c3c(c1O2)C(O)OC3=O (stereo not given) | -15.5% | -7.3% | . | . | 23.9µM*
Cc1ccsc1C(=O)Nc1ccc2c(c1)OCCO2 | 7.3% | -59.7% | 0.3% | 10µM* | -12.3%
COc1ccc(C(=O)N/N=C/c2c(C)[nH]c(=O)[nH]c2=O)cc1 | 8.8% | 2.1% | 0.1% | 0.1% | -3.6%
COC(=O)c1cc(=O)c(O)c2c(O)c(O)ccc2c1 | . | . | . | -3.2% | .
Cn1c(-c2ccc(Br)o2)nc2cc(Br)ccc21 | -1.0% | 1.2% | -11.1% | -26.6% | 2.8%
CCOc1cc(/C=N\Nc2nc(-c3ccc(C)cc3)c(NC(C)=O)s2)ccc1O | -0.2% | ? | 5.5% | . | -4.7%
CCCCCCCCCCCC | . | . | 3.6% | . | .
N#CCCSc1ccccc1NC(=O)c1ccc(S(=O)(=O)N2CCCC2)cc1 | -1.1% | 20µM* | 1.4% | -2.8% | -17.0%
O=C(O)CCC(=O)c1ccc2c(c1)OCCO2 | 0.2% | ? | 4.5% | -1.3% | 0.5%
Brc1c(-c2ccccc2)nc2n1Cc1ccccc1-2 | -0.2% | -0.8% | ? | . | -5.5%
COc1ccccc1OCc1cc(C(=O)N2CCN(C)C(c3ccccc3)C2)no1 (stereo not given) | 8.1% | 9.1% | . | . | -1.3%
COc1ccc(N/C=C2\CCc3ccccc3C2=O)cc1 | 0.9% | -41.0% | 13.4% | 11.2µM* | -19.6%
CCN(c1cccc(C)c1)S(=O)(=O)c1ccc(O)c(C(=O)O)c1 | . | . | . | 0.9% | .
SMILES | GALK inh | PKM2 activator | CBFb RUNX1 block | Luc counter | Tb PFK block
COc1ccc(S(=O)(=O)N2CCCN(CC(=O)Nc3ccc(OC)c(Cl)c3)CC2)cc1 | -2.8% | 20µM* | 2.6% | -0.7% | 0.4%
O=C(Nc1ccccc1)[C@@H]1[C@@H]2C(=O)N(c3ccc(F)cc3)C(=O)[C@@H]2[C@H]2C=CC=NN21 | 0.8% | 8.91µM* | -27.1% | . | 0.0%
CCCn1c(NCc2cccc(OC)c2OC)nc2ccccc21 | 0.0% | 3.0% | 5.8% | 0.0% | 0.8%
O=C(O)c1cc(/C=C/c2ccc(N3CCOCC3)cc2)nc2ccccc12 | -3.9% | -41.5% | 10.2% | 11.2µM* | 1.0%
CCOC(=S)SCC(=O)Nc1nccs1 | -2.1% | 17.8µM* | -1.2% | -2.3% | 3.5%
N#CCCn1c(SCC(=O)NCC2CCCO2)nc2ccccc21 (stereo not given) | 0.0% | 20µM* | 5.1% | 0.5% | -1.5%
COc1ccc(-c2cc(C(=O)N/N=C/c3ccc(OC)c(OC)c3)[nH]n2)cc1 | . | . | . | -19.6% | .
CN(C)c1ccc(/C=N/N2C(=O)c3ccccc3C2=O)cc1 | 4.6% | -0.5% | 13.8% | . | -4.0%
Cc1cccc2nc(=S)n(C(=O)c3ccco3)n12 | 0.3% | -66.0% | 2.0% | 3.16µM* | 1.7%
COC(=O)c1ccccc1NC(=O)c1noc2c1CCC2 | 2.5% | 26.0% | ? | 5.8% | ?
C[C@H]1Cc2c(COc3ccccc3)nc3c(c2CO1)CN(C(=O)c1cccnc1)CC3 | . | -0.1%[11.5 µM] | 3.7%[13.1 µM] | -1.5%[7.66 µM] | .
COc1ccc(NC(=O)CSc2n[nH]c(C(C)C)n2)c([N+](=O)[O-])c1 | 11.6% | 20.3% | -3.8% | 1.3% | 0.2%
COc1ccc(S(=O)(=O)N2CCc3ccccc32)cc1C(=O)OCc1c(C)noc1C | 3.0% | 11.2µM* | 10.4% | -1.6% | -6.2%
CC(Sc1nc(N)c2c3c(sc2n1)CSC(C)(C)C3)C(=O)Nc1ccccc1 (stereo not given) | -0.7% | 7.08µM* | -6.5% | 2.9% | -1.9%
O=C(c1ccc(S(=O)(=O)c2cccc(Cl)c2)c([N+](=O)[O-])c1)N1CCN(Cc2ccccc2)CC1 | 2.3% | 3.16µM* | ? | 0.1% | 7.5%
Cc1cc2c(cc1S(=O)(=O)Nc1ccc(F)cc1)n(C)c(=O)c(=O)n2C | . | 2.51µM* | . | . | 2.2%
COc1ccc(-c2cn3cc(C)ccc3n2)cc1OC | -0.1% | -30.7% | 5.7% | ? | 1.5%
O=C(O)c1nnsc1-c1ccc(-c2snnc2C(=O)O)cc1 | . | . | . | -4.1%[7.66 µM] | .
Cc1csc(NC(=O)c2cccn2C)n1 | 4.2% | -43.0% | -3.5% | ? | -11.0%
O=C1S/C(=C/c2ccc(N3CCOCC3)o2)C(=O)N1Cc1ccc(F)cc1 | -2.8% | 2µM* | -0.4% | -6.1% | -3.9%
